# Assay outcomes deposited in PubChem by National Center for Advancing Translational Sciences (NCATS).
# IL1B secr inh = inhibitors of inflammasome signaling (IL-1 beta secretion); THP-1 LPS/ATP IL-1B secretion, AlphaLISA, 16 h; hits give low values; activity change, % at 57.5 µM; 360,000 tested, 4.7% active; AID 743279; in the data active = activity change below about -50%; inconclusive = mostly about -30% to -49%
#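 Secreted IL-1B measured by AlphaLISA bead assay after 16 h compound exposure of THP-1 cells; compounds (final up to 57.5 uM) added 1 h before LPS (250 ng/mL) and ATP (1.25 mM) stimulation; lower signal means less secretion.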
# ClpP mod = qHTS Assay for Activators of ClpP; ATP-dependent Clp protease proteolytic subunit (Bacillus subtilis (strain 168)), P80244; purified B. subtilis ClpP, FRET peptide cleavage, 20 min; Potency, µM (top dose mostly 57.5 µM); 340,000 tested, 1.9% active; AID 651965, 2013; active = well fitted falling curve with a large enough effect; inconclusive = small, poorly fitted or top-dose-only effect; inactive = no such curve, though single readings can be large or run the other way; also: the source files actives as falling curves though it sought activators and does not explain the sign; nearly all actives have a fitted effect of over 65% in size
# Target sequence (P80244 whole entry, looked up): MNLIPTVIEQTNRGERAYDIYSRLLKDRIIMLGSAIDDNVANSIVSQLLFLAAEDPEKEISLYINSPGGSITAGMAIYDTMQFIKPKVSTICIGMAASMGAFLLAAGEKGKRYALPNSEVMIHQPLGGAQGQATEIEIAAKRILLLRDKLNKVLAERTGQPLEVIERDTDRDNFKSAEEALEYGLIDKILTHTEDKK
#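 FRET quenching reversal measured ClpP activation: 10 microg/mL B. subtilis ClpP at pH 8 with the FRET-FV decapeptide, read at 430 nm after 320 nm excitation. The 20-min minus 0-min signal was scaled between DMSO/no-enzyme wells and ADEP (5.8 microM final).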
# TDP1 cell noCPT = qHTS for Inhibitors of human tyrosyl-DNA phosphodiesterase 1 (TDP1): qHTS in cells in absence of CPT | DT40 Tdp1-/- hTDP1 cells, no CPT, ATP luminescence, 48 h | Potency, µM (highest dose often 46.2 µM), hits mostly inhibitors | 420,000 tested, 15% active; also: nearly all actives have a fitted effect of over 55% in size
#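 Growth of hTDP1-complemented DT40 Tdp1-knockout cells is measured by ATP luminescence after at least 48 hr compound exposure at 37 °C, with DMSO substituting for the 20 nM CPT used in the parallel screen.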
# DRD3 antagonist = D3 dopamine receptor (human) antagonism | 360,000 tested, 2.5% active | max response, negative = inhibition, % | D3R cells, DiscoveRx beta-arrestin luminescence, antagonist mode; hits give low values; in the data active = max response below about -50%; inconclusive = no clear call, values can overlap the other calls
# Target sequence (P35462 whole entry, looked up): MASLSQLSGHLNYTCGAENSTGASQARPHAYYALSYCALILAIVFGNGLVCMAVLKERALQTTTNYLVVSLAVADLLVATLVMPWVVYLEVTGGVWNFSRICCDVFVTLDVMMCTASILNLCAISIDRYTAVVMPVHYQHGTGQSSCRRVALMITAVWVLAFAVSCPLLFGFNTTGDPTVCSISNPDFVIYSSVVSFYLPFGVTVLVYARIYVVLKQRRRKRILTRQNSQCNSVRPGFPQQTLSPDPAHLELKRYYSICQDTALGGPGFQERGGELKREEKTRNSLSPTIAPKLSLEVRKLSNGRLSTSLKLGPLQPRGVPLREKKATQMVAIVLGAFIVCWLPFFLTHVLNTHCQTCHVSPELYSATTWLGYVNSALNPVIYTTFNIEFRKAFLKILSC
#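 Cells plated overnight at 1500 cells/well, then exposed to library compounds with dopamine controls for 90 minutes at 37 degrees C. DiscoveRx reagent added for 30–60 minutes at room temperature; luminescence read, quantitative HTS format.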
# D3 ag = agonists of human D3 dopamine receptor; max activation, %; 410,000 tested, 0.58% active; P35462; D3R DiscoveRx beta-arrestin cells, luminescence, 90 min; in the data active = max activation above about 30%
#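 Cells at 1500/well, incubated overnight, then treated with pinned compounds (dopamine as control) for 90 min at 37 degrees C. DiscoveRx reagent added for 30 - 60 minutes at room temperature; luminescence read.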
# TDP1 cell CPT = DT40-hTDP1 cell growth loss with CPT; Potency, µM (series often up to 46.2 µM), actives largely listed as inhibitors; 420,000 tested, 12% active; chicken DT40 Tdp1-/-;hTDP1 cells + 20 nM CPT, ATP luminescence, 48 h; AID 686979; also: nearly all actives have a fitted effect of over 55% in size
#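 Chicken DT40 Tdp1-/- cells complemented with human TDP1, 400 cells/well, exposed to compounds plus 20 nM camptothecin for at least 48 h at 37 C; viability read as ATP content by CellTiter-Glo luminescence.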
# A number is an active result; 0 = inactive; ? = inconclusive; - = no result shown. Compounds with a hit are over-represented: about 21% of the library has one in this group of screens. Unless noted, calls follow the shape of the dose curve; as a rule, active = well fitted inhibition curve with a large enough effect; inconclusive = small, poorly fitted or top-dose-only effect; inactive = flat fitted curve, though single readings scatter.
SMILES,IL1B secr inh,ClpP mod,TDP1 cell noCPT,DRD3 antagonist,D3 ag,TDP1 cell CPT
COCCOC(=O)c1c(C)n(C)c2ccc(OC(=O)c3ccccc3F)cc12,0,0,?,0,0,0
COc1ccc(OC)c(/C(O)=C/C(=O)C(=O)Nc2cc(C)cc(C)c2)c1,0,0,18.4µM,-86.3,0,?
O=C(CCCN1CCC(C(O)c2ccc(F)cc2)CC1)c1ccc(F)cc1 (configuration not stated),0,0,?,-80,0,0
O=C1NN=C(c2ccc(Cl)cc2)CC1c1cccc(Cl)c1 (configuration not stated),0,0,16µM,-61,0,29µM
c1ccc(OCCCc2nc(-c3ccncc3)no2)cc1,0,0,0,-52,0,0
CC(C)N(Cc1ccccc1)C(=O)c1ccc2nsnc2c1,0,-,21µM,0,0,?
COc1cccc(C=NCC(C)N=Cc2cccc(OC)c2O)c1O (configuration not stated),0,0,0,-103,0,0
CCCOc1ccccc1N/C(=N\S(=O)(=O)c1ccc(C)cc1)Nc1nc(C)cc(C)n1,0,0,15µM,0,0,?
Cc1ccc(NS(=O)(=O)c2ccc(-n3cccn3)cc2)c(C)c1,0,0,?,0,0,18µM
COc1ccc(N(CC(=O)N2CCN(c3ccccc3)CC2)S(=O)(=O)c2ccccc2)cc1,0,0,18.4µM,0,0,16.4µM
Nc1nc(-c2cccnc2)nc(N2CCCCC2)n1,0,0,0,0,33,0
COc1ccc(Cl)cc1NC(=O)Cn1nnc(C(=O)NCc2cccs2)c1N,-,0,1.2µM,-,0,4.6µM
CCCCNC(=O)c1cc2c(=O)n3cccc(C)c3nc2s1,0,0,?,0,0,?
COc1cc(C2Nc3ccccc3C(=O)N2Cc2ccco2)cc(OC)c1OC (configuration not stated),-,0,?,-,-,?
COc1ccccc1N1CCN(S(=O)(=O)c2ccc3c(c2)CC(C)N3C(C)=O)CC1 (configuration not stated),0,0,?,0,0,?
Cc1cccc(Cn2c(=O)n(CC3CCC(C(=O)NC(C)C)CC3)c(=O)c3sccc32)c1 (configuration not stated),-,0,0,-,0,0
CN(c1ccc(C(=O)Nc2ccc(CC#N)cc2)cc1)S(C)(=O)=O,0,0,0,0,0,0
C=Cc1ccc(Cn2ccn(-c3ccc(F)c(F)c3)c(=O)c2=O)cc1,-,0,0,-,0,0
O=C(CCCC(=O)c1ccccc1)Nc1ccc(O)cc1,0,0,?,0,0,?
CS(=O)(=O)c1ccc2nc(NC(=O)Cc3ccccc3)sc2c1,0,0,0,?,0,0
Cc1ccc(Cn2c(C)c3cnn(CC(=O)NC4CCCC4)c(=O)c3c2C)cc1,0,0,?,0,0,?
O=C(CN1CCN(Cc2ccccc2)CC1)Nc1ccc(Cl)cc1,0,0,0,0,0,0
COc1ccc(-c2nc3ccc(C)cn3c2Cc2cccc(F)c2)cc1OC,0,0,21µM,0,0,?
O=C(NCCc1ccccc1)c1ccc(CSc2nc3ccncc3n2Cc2ccc(F)cc2)cc1,-,0,16µM,-,0,?
COc1ccc(C(=O)N2CCN(C3CCCCC3)CC2)cc1OC,0,0,?,0,0,0
SMILES,IL1B secr inh,ClpP mod,TDP1 cell noCPT,DRD3 antagonist,D3 ag,TDP1 cell CPT
CNc1cc(F)nc(F)n1,0,0,16µM,0,0,18µM
COc1ccc(C2Nc3ccccc3C(=O)N2c2cccc3ccccc23)cc1COc1c(C)cccc1C (configuration not stated),-,0,2.8µM,-,-,3.2µM
O=C(CCc1nc2ccccc2c(=O)[nH]1)Nc1nnc(SCc2ccc(Cl)cc2)s1,0,-,?,0,0,0
COCc1ccc(C(=O)N2CCCC(CCC(=O)NCc3ccccc3F)C2)o1 (configuration not stated),0,-,2.9µM,0,0,3.7µM
COc1ccc(-c2nnc(Sc3nc4ccccc4o3)c3ccccc23)cc1,-101.4,0,20µM,0,0,?
Cc1ccc(Cn2c(=N)n(CC(O)COc3ccccc3)c3ccccc32)cc1 (configuration not stated),0,0,9.2µM,0,0,18µM
Cc1cc(C)cc(N(CC(=O)Nc2ccccc2-c2ccccc2)S(=O)(=O)c2ccccc2)c1,0,0,?,0,0,0
Clc1ccc2nc(N3CCCCC3)[nH]c2c1,0,0,0,0,0,0
Cn1nc(C(=O)Nc2cccc(S(=O)(=O)N3CCCCC3)c2)c2ccccc2c1=O,-54,-,?,0,0,?
CCOC(=O)CSC1=C(C#N)C(c2ccccc2OC)CC(=O)N1 (configuration not stated),0,0,16µM,0,0,16µM
CCn1cc(S(=O)(=O)c2cccc(Cl)c2)c(=O)c2cc(F)c(N3CCC(C)CC3)cc21,-,0,0,-,0,0
Cc1ccccc1Cn1c(=O)n(Cc2ccco2)c(=O)c2ccccc21,0,?,?,0,0,15µM
COc1ccc(NC(=O)C(CC(=O)O)C(C)c2ccccc2)cc1 (configuration not stated),0,-,?,0,0,16µM
O=S(=O)(c1ccc(Cl)cc1)N1c2ccccc2Oc2nc3ccccc3nc21,0,0,16.4µM,0,0,23.1µM
O=c1c2ccccc2ncn1-c1ccc(Cl)cc1Cl,0,0,0,0,0,?
COc1ccc(C(=O)n2cnc3ccccc32)cc1,0,0,0,0,0,0
Nc1ncc(Br)cc1S(=O)(=O)Nc1ccccc1F,0,-,0,0,0,0
N#Cc1nc(-c2ccccc2Cl)oc1N1CCN(C(=O)c2ccco2)CC1,0,0,0,0,0,0
CC(C)(C)c1ccccc1NC(=S)NCc1ccccc1,0,0,18µM,0,0,?
COc1ccc(-c2csc(N3CCN(C(=O)c4ccccc4)CC3)n2)cc1,0,0,?,0,0,?
COc1ccc(Br)cc1CNC(C)c1ccccc1 (configuration not stated),?,0,29.1µM,?,0,?
COc1ccc(-c2cc(C(=O)N(C)Cc3cccc(OC)c3OC)c3ccccc3n2)cc1OC,0,-,15µM,0,0,21µM
Cc1cccc(C)c1NC(=O)C(c1ccnc2ccccc12)n1c(=O)c(-c2ccccc2)nc2ccccc21 (configuration not stated),0,0,14.6µM,0,0,?
